{
  "source": "the supplement of paper PMC8975748",
  "note": "Where a name gives a salt, the structure may show the parent alone.",
  "data": [
    {"test_system": "Saccharomyces cerevisiae BY4741 SeMeCo community", "experiment": "z-score of subpopulation abundance vs DMSO median, subpopulation auxotrophic for H; higher = larger share of this subpopulation than in DMSO controls", "details": "10 µM; 24 h; SM minimal medium; subpopulation (auxotrophy): H", "experimental": "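Fluorescent four-plasmid SeMeCo (self-establishing metabolically cooperating S. cerevisiae BY4741 community; plasmids pH-mRuby2, pL-mWasabi, pU-eCFP, pM-TagRFP657) was grown 24 h in minimal SM medium with each Selleck FDA-approved drug at 10 µM in 384-well plates. Cells were fixed and imaged by high-content confocal microscopy. For each auxotrophic subpopulation (and the prototroph), a z-score gives the deviation from the DMSO vehicle-control population median.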", "values": [
      {"compound": "O=C(O[C@H]1C[C@H]2CC[C@@H](C1)[N+]21CCCC1)C(O)(c1ccccc1)c1ccccc1", "note": "[Trospium chloride]", "z-score of subpopulation abundance": -0.71},
      {"compound": "CCC1=C[C@H]2CN3CCc4c([nH]c5ccccc45)[C@](C(=O)OC)(C2)[C@H]13", "note": "[Catharanthine]", "z-score of subpopulation abundance": -0.99},
      {"compound": "NC(=O)CN1CCCC1=O", "note": "[Piracetam]", "z-score of subpopulation abundance": 1.01},
      {"compound": "CC1(C)SC2C(N)C(=O)N2C1C(=O)O", "note": "(stereo not given) [6-Aminopenicillanic acid]", "z-score of subpopulation abundance": 0.55},
      {"compound": "COc1ccc2c(c1)[C@]13CCCC[C@@H]1[C@H](C2)N(C)CC3", "note": "[Dextromethorphan hydrobromide hydrate]", "z-score of subpopulation abundance": 0.44},
      {"compound": "COc1ccc(C(CN(C)C)C2(O)CCCCC2)cc1", "note": "(stereo not given) [Venlafaxine HCl]", "z-score of subpopulation abundance": -0.98},
      {"compound": "CNC1CC(N)C(O)C(OC2OC(CO)C(O)C3OC4(OC(C(N)CO)C(O)C(O)C4O)OC23)C1O", "note": "(stereo not given) [Hygromycin B]", "z-score of subpopulation abundance": -0.88},
      {"compound": "COc1ccc(C=O)cc1", "note": "[p-Anisaldehyde]", "z-score of subpopulation abundance": -0.35},
      {"compound": "CN1[C@@H]2C[C@@H](OC(=O)[C@H](CO)c3ccccc3)C[C@H]1[C@@H]1O[C@@H]12", "note": "[Scopolamine HBr trihydrate]", "z-score of subpopulation abundance": -0.46},
      {"compound": "NCC(O)c1ccc(O)cc1", "note": "(racemic) [(+,-)-Octopamine HCl]", "z-score of subpopulation abundance": -1.07},
      {"compound": "CN(C)C(=O)Oc1ccc[n+](C)c1", "note": "[Pyridostigmine Bromide]", "z-score of subpopulation abundance": 0.16},
      {"compound": "CC[C@H]1[C@@H]2C[C@H]3[C@@H]4N(C)c5ccccc5[C@]45C[C@@H]([C@@H]2[C@H]5O)N3[C@@H]1O", "note": "[Ajmaline]", "z-score of subpopulation abundance": -0.87},
      {"compound": "CCN1CC2(OC(=O)c3ccccc3NC(C)=O)CCC(OC)C34C1C(CC23)C1(O)CC(OC)C2CC4C1(O)C2OC", "note": "(stereo not given) [Lappaconitine]", "z-score of subpopulation abundance": -0.16},
      {"compound": "CN(C)[C@@H]1C(=O)C(C(N)=O)=C(O)[C@@]2(O)C(=O)C3=C(O)c4c(O)cccc4[C@@](C)(O)[C@H]3[C@H](O)[C@@H]12", "note": "[Oxytetracycline (Terramycin)]", "z-score of subpopulation abundance": 1.45},
      {"compound": "N[C@@H]1C[C@H]1c1ccccc1", "note": "[Tranylcypromine (2-PCPA) HCl]", "z-score of subpopulation abundance": -0.67},
      {"compound": "Cn1cc(C2=C(c3cn(C4CCN(Cc5ccccn5)CC4)c4ccccc34)C(=O)NC2=O)c2ccccc21", "z-score of subpopulation abundance": -2.71},
      {"compound": "C[N+]12CCC(CC1)C(OC(=O)C(O)(c1ccccc1)c1ccccc1)C2", "note": "(stereo not given) [Clidinium Bromide]", "z-score of subpopulation abundance": -0.48},
      {"compound": "NCCc1c[nH]c2ccc(O)cc12", "note": "[Serotonin HCl]", "z-score of subpopulation abundance": -1.54},
      {"compound": "CN(C)[C@@H]1C(=O)C(C(N)=O)=C(O)[C@@]2(O)C(=O)C3=C(O)c4c(O)cccc4[C@@](C)(O)[C@H]3[C@H](O)[C@@H]12", "note": "[Oxytetracycline Dihydrate]", "z-score of subpopulation abundance": 0.31},
      {"compound": "C[C@H]1O[C@H](O[C@H]2[C@H](O)[C@@H](O)[C@@H](O)[C@H](O)[C@@H]2O)[C@@H](N)C[C@@H]1NC(=N)C(=O)O", "note": "[Kasugamycin hydrochloride]", "z-score of subpopulation abundance": 0.49},
      {"compound": "CN1C(=O)COc2c(C(=O)NC3CN4CCC3CC4)cc(Cl)cc21", "note": "(stereo not given) [Azasetron HCl]", "z-score of subpopulation abundance": -0.91},
      {"compound": "O=C(O[C@H]1C[N+]2(CCCOc3ccccc3)CCC1CC2)C(O)(c1cccs1)c1cccs1", "note": "[Aclidinium Bromide]", "z-score of subpopulation abundance": -0.92},
      {"compound": "COC(=O)C1=CCCN(C)C1", "note": "[Arecoline HBr]", "z-score of subpopulation abundance": 0.32},
      {"compound": "CN[C@@H]1[C@@H](O)[C@@H](O[C@@H]2[C@@H](O)[C@H](O[C@H]3O[C@H](CN)CC[C@H]3N)[C@@H](N)C[C@H]2N)OC[C@]1(C)O.CN[C@@H]1[C@@H](O)[C@@H](O[C@@H]2[C@@H](O)[C@H](O[C@H]3O[C@H]([C@@H](C)N)CC[C@H]3N)[C@@H](N)C[C@H]2N)OC[C@]1(C)O.CN[C@@H]1[C@@H](O)[C@@H](O[C@@H]2[C@@H](O)[C@H](O[C@H]3O[C@H]([C@@H](C)NC)CC[C@H]3N)[C@@H](N)C[C@H]2N)OC[C@]1(C)O", "note": "[Gentamicin Sulfate]", "z-score of subpopulation abundance": -0.2},
      {"compound": "COc1cc2c(cc1OC)C1CC(=O)C(CC(C)C)CN1CC2", "note": "(stereo not given) [Tetrabenazine (Xenazine)]", "z-score of subpopulation abundance": 0.02},
      {"compound": "CC(C)(O)C(Cl)(Cl)Cl", "note": "[Chlorobutanol]", "z-score of subpopulation abundance": -0.15},
      {"compound": "CC(C)N(CCC(C(N)=O)(c1ccccc1)c1ccccn1)C(C)C", "note": "(stereo not given) [Disopyramide]", "z-score of subpopulation abundance": 1.28},
      {"compound": "CN(C)[C@@H]1C(=O)C(C(N)=O)=C(O)[C@@]2(O)C(=O)C3=C(O)c4c(O)cccc4[C@@](C)(O)[C@H]3C[C@@H]12", "note": "[Tetracycline HCl]", "z-score of subpopulation abundance": 1.08},
      {"compound": "CN[C@@H]1[C@@H](O)[C@@H](O[C@@H]2[C@@H](O)[C@H](O[C@H]3O[C@H]([C@@H](C)O)[C@@H](O)[C@H](O)[C@H]3N)[C@@H](N)C[C@H]2N)OC[C@]1(C)O", "note": "[Geneticin (G418 Sulfate)]", "z-score of subpopulation abundance": -0.21},
      {"compound": "CCCCCCCCCCCCCCCC[n+]1ccccc1", "note": "[Cetylpyridinium Chloride]", "z-score of subpopulation abundance": 19.3},
      {"compound": "CN1c2ccccc2C(NCCCCCCC(=O)O)c2ccc(Cl)cc2S1(=O)=O", "note": "(stereo not given) [Tianeptine sodium]", "z-score of subpopulation abundance": -0.28},
      {"compound": "CC[N+](C)(CC)CCOC(=O)C(O)(c1ccccc1)c1ccccc1", "note": "[Methylbenactyzine Bromide]", "z-score of subpopulation abundance": 0.06},
      {"compound": "CC[C@@]1(O)C(=O)OCc2c1cc1n(c2=O)Cc2cc3ccccc3nc2-1", "note": "[Camptothecin]", "z-score of subpopulation abundance": -1.03},
      {"compound": "CN1[C@@H]2CC[C@H]1C[C@@H](OC(=O)[C@H](CO)c1ccccc1)C2", "note": "[Hyoscyamine]", "z-score of subpopulation abundance": -0.74},
      {"compound": "CC(=O)O[C@H]1C[C@@H]2CC[C@@H]3[C@H](CC[C@@]4(C)[C@H]3C[C@H]([N+]3(C)CCCCC3)[C@@H]4OC(C)=O)[C@@]2(C)C[C@@H]1[N+]1(C)CCCCC1", "note": "[Pancuronium dibromide]", "z-score of subpopulation abundance": -0.63},
      {"compound": "COc1ccc(C(CN(C)C)C2(O)CCCCC2)cc1", "note": "(stereo not given) [Venlafaxine]", "z-score of subpopulation abundance": -1.33},
      {"compound": "CC[C@@H](C(N)=O)N1CCCC1=O", "note": "[Levetiracetam]", "z-score of subpopulation abundance": -0.46},
      {"compound": "Oc1cc(Cl)ccc1Oc1ccc(Cl)cc1Cl", "note": "[Triclosan]", "z-score of subpopulation abundance": -1.93},
      {"compound": "N#Cc1nn(-c2c(Cl)cc(C(F)(F)F)cc2Cl)c(N)c1[S+]([O-])C(F)(F)F", "note": "(stereo not given) [Fipronil]", "z-score of subpopulation abundance": 0.48},
      {"compound": "CCOC(=O)Nc1ccc(NCc2ccc(F)cc2)cc1N", "note": "[Retigabine]", "z-score of subpopulation abundance": 1.45}
    ]}
  ]
}
